From PubChem
KCNQ2 inh: inhibitors of rat KCNQ2 potassium channel; B-score at 10 µM; AID 2156; CHO-K1 KCNQ2, FluxOR thallium flux, 20 min; hits give low values; 310,000 tested, 1.1% active; O88943;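 active means fluorescence ratio B-score at most minus 3 library SDs, with starting brightness B-score within 2 library SDs, cut at about -5.5 in these data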
KCNQ2 pot: enhances the rat KCNQ2 potassium channel | O88943 | CHO-K1 KCNQ2, FluxOR thallium flux fluorescence; hits give high values | B-score at 10 µM | 310,000 tested, 0.54% active | AID 2239;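 active means fluorescence ratio B-score at least 3 SD of library B-scores, with initial fluorescence B-score within 3 of them, cut at about 5.3 in these data; same plate scores as AID 2156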;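 further: B-score of peak minus minimum over baseline fluorescence ratio after K+ and Tl+ stimulus; positive B-score means potentiation of KCNQ2 with more thallium influx and brighter signal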
Active calls of the source: *. Compounds with a hit are over-represented: about 1.6% of the library has one in this group of screens.

Screening COc1ccc(C2c3c(oc4ccccc4c3=O)C(=O)N2CCCN2CCOCC2)cc1 (stereo not given) returned KCNQ2 inh inactive.
For O=C(CNc1cc(S(=O)(=O)N2CCOCC2)ccc1N1CCCC1)N1CCc2ccccc21 the results were KCNQ2 inh inactive.
O=C(Nc1ccc(OCC(=O)N2CCOCC2)cc1)Nc1cccc2ccccc12 was read as KCNQ2 inh inactive and KCNQ2 pot 0.7.
Screening Cc1cc2cc(C(c3nnnn3C(C)(C)C)N(Cc3ccco3)CC3CCCO3)c(=O)[nH]c2cc1C (stereo not given) returned KCNQ2 inh inactive and KCNQ2 pot 0.49.
O=C(CSc1n[nH]c(=O)[nH]c1=O)N/N=C/c1ccccc1O was read as KCNQ2 inh inactive and KCNQ2 pot 0.06.
Screening CCOc1cc(C(=O)CSc2nnc(CNc3ccc(Cl)cc3)o2)ccc1NC(=O)CC returned KCNQ2 inh inactive and KCNQ2 pot 6.18*.
CCOC(=O)C1=NNC2(c3ccc(Cl)cc3)C(=O)N(c3ccc(C)cc3)C(=O)C12 (stereo not given) was read as KCNQ2 inh inactive and KCNQ2 pot 0.19.
`O=C(N/N=C/c1c[nH]c2ccccc12)c1sc2ccccc2c1Cl` gave KCNQ2 inh inactive.
Cc1cc(C)cc(C(=O)Nn2cnnc2)c1 was read as KCNQ2 inh inactive.
For O=C(O)c1ccccc1/C=N/Nc1nc(N2CCCCC2)nc(N2CCCCC2)n1 the results were KCNQ2 inh inactive.
`CCOC(=O)CNC(=O)COc1ccc(Cl)cc1Br` gave KCNQ2 inh inactive.
Screening COc1ccc(OC)c(NC(=O)CCN2C(=O)c3ccccc3C2=O)c1 returned KCNQ2 inh inactive and KCNQ2 pot 0.05.
`CCC(C)Sc1cc(-c2nc3ccccn3c2NC2CCCCC2)ccc1OC` (stereo not given) gave KCNQ2 inh inactive and KCNQ2 pot 0.01.
For Clc1cc(Br)ccc1OCCCNCc1ccccc1 the results were KCNQ2 inh inactive.
Screening Cc1ccc(OCC(=O)NC2CCS(=O)(=O)C2)c([N+](=O)[O-])n1 (stereo not given) returned KCNQ2 inh inactive.
`COc1ccc(C(=O)CCN2CCN(c3ccccc3OC)CC2)cc1` gave KCNQ2 inh inactive.
`Cc1cc(C)cc(OCC(=O)Nc2ccc3c4c(cccc24)CC3)c1` gave KCNQ2 inh inactive and KCNQ2 pot 0.25.
`O=C(O)c1cc(N/N=C/c2cccc3ccccc23)ccc1Cl` gave KCNQ2 inh inactive and KCNQ2 pot 1.82.
Cc1nc(C(=O)Nc2cccc(Cl)c2Cl)nn1-c1cc(OC(C)C)c(Cl)cc1Cl was read as KCNQ2 inh -6.35* and KCNQ2 pot -6.35.
Screening CCOc1ccccc1NC(=O)c1ccccc1-c1ccccc1 returned KCNQ2 inh -5.58* and KCNQ2 pot -5.58.
Screening CCCN(CC1CC1)c1nc(C)nc(Nc2c(Cl)cc(Cl)cc2Cl)c1Cl returned KCNQ2 inh -5.63* and KCNQ2 pot -5.63.
O=C(NCCN1CCOCC1)c1ccc(NS(=O)(=O)c2cccc([N+](=O)[O-])c2)cc1 was read as KCNQ2 inh inactive.
`C/C(Cl)=C\Cn1c(O)c(N=NC(N)=S)c2cc(Br)ccc21` gave KCNQ2 inh inactive and KCNQ2 pot 9.18*.
For CN(C)S(=O)(=O)c1ccc(N2CCCC2)c(C(=O)NNC(=O)COc2ccccc2Cl)c1 the results were KCNQ2 inh inactive.
`COc1cc(NC(=O)c2ccnnc2)cc(C(=O)Nc2cccc(C(F)(F)F)c2)c1` gave KCNQ2 inh -5.79* and KCNQ2 pot -5.79.
Screening Cc1ccc(N(C(=O)Cc2cccs2)C(C(=O)NC2CCCCC2)c2ccccn2)cc1C (stereo not given) returned KCNQ2 inh -6.2* and KCNQ2 pot -6.2.
C=CCNC(=S)Nc1nc2c(cc1C(=O)OCC)CCCC2 was read as KCNQ2 inh inactive and KCNQ2 pot 4.29.
For CCOC(=O)CSc1c(-c2ccc(Cl)cc2)[nH]c2ccccc12 the results were KCNQ2 inh inactive.
For CCOc1ccc(NC(=S)N2CCC(C(O)(c3ccccc3)c3ccccc3)CC2)cc1 the results were KCNQ2 inh inactive and KCNQ2 pot 6.52*.
O=[N+]([O-])c1ccc(NCc2ccc(Cl)cc2)nc1 was read as KCNQ2 inh inactive and KCNQ2 pot 0.01.
Screening CC(C)CCN1CCN(Cc2nc3c(s2)CCCC3)CC1CCO (stereo not given) returned KCNQ2 inh inactive.
`O=c1cc(CN2CCN(S(=O)(=O)c3ccc4c(c3)OCCO4)CC2)c2ccc(O)cc2o1` gave KCNQ2 inh -5.59* and KCNQ2 pot -5.59.
For COc1ccc(-c2cc(C(=O)N(C)CCc3ccc(OC)c(OC)c3)c3ccccc3n2)cc1 the results were KCNQ2 inh -5.61* and KCNQ2 pot -5.61.
For O=C(CCNC(=O)c1ccccc1Cl)NCc1cccnc1 the results were KCNQ2 inh inactive and KCNQ2 pot 2.23.
COC(=O)c1ccccc1NC(=O)c1cc2sccc2n1C was read as KCNQ2 inh -6.13* and KCNQ2 pot -6.13.
Screening COc1ccc(COC(=O)N/N=C/c2cccs2)cc1 returned KCNQ2 inh inactive and KCNQ2 pot 1.96.
Screening COc1cc(CNCCc2c[nH]c3ccccc23)ccc1OCc1ccc(F)cc1 returned KCNQ2 inh -7.25* and KCNQ2 pot -7.25.
CN(C)/C=C(\C#N)S(=O)(=O)c1ccc(Cl)cc1 was read as KCNQ2 inh -6.76* and KCNQ2 pot -6.76.
Screening COc1c(C)cc(C(=O)C2CCCN(C(=O)c3snnc3C)C2)cc1C (stereo not given) returned KCNQ2 inh inactive and KCNQ2 pot 1.29.
For COc1cc(C(=S)N2CCOCC2)ccc1OS(=O)(=O)c1ccccc1[N+](=O)[O-] the results were KCNQ2 inh inactive and KCNQ2 pot 1.39.
Cc1ccc2nc(Cl)c(C#N)cc2c1 was read as KCNQ2 inh inactive and KCNQ2 pot 0.92.
For CC(C)(C)c1ccc(C(=O)NCCOc2ccccc2)cc1 the results were KCNQ2 inh inactive.
`CN(Cc1ccccc1)C(=O)c1nc2ccccn2c1CN1CCc2sccc2C1` gave KCNQ2 inh -5.89* and KCNQ2 pot -5.89.
For N#C/C(=C/c1ccc(N2CCCCCC2)o1)c1cccc(F)c1 the results were KCNQ2 inh inactive.
`COc1cc(C(=O)N/N=C(\C)c2ccc(NC(=O)Cc3ccccc3)cc2)ccc1O` gave KCNQ2 inh inactive and KCNQ2 pot 1.27.
For Cn1nc(C(F)(F)F)c(/C=N/OC(=O)c2ccccc2)c1Cl the results were KCNQ2 inh inactive.
CN(C)c1nc(N/N=C/c2c[nH]c3ccccc23)nc(N2CCOCC2)n1 was read as KCNQ2 inh inactive and KCNQ2 pot 1.74.
For CCOc1ccc(NC(=S)N2CCN(S(=O)(=O)c3ccccc3)CC2)cc1 the results were KCNQ2 inh inactive.
CCN1CCN(Cc2ccc(NC(=O)c3ccc(C)c(NC(=O)C(=O)c4c[nH]c5ccccc45)c3)cc2C(F)(F)F)CC1 was read as KCNQ2 inh -7.83* and KCNQ2 pot -7.83.
`CC1CCN(c2nc(CN3CCCCC3)nc3scc(-c4ccccc4)c23)CC1` gave KCNQ2 inh inactive.
